For 96 compounds, inhibition results are on record in PubChem BioAssay AID1578 (Sanford-Burnham Center for Chemical Genomics, 2009).

Each structure is given as a SMILES string. Screen size: about 290,000 compounds; about 3,000 (1%) were called active. Only a selection was taken, and actives are over-represented in it overall. A number with no mark means an inactive call. Cut-off read from the data, not from the text of the source: active = inhibition mostly above about 36% (no sharp cut-off); inactive = mostly below about 34%.

As a reminder, the inhibition is the drop in the measured response relative to a control, in per cent.

This experiment can be described thus: NOD1 signaling inhibitors, primary screen, cell-based, luminescence, uHTS (AID 1578).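 Note: HEK-293T reporter cells stimulated with the NOD1 agonist gamma-tri-DAP.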 Particulars: NOD1-driven NF-kB luciferase reporter cells, at 4 µM, hits give high values. On the technique in general: A reporter such as luciferase makes a cellular process visible.
With `Cn1c(CO)cnc1SCc1ccc(Cl)cc1`, the inhibition was -5.4%.

As to `Nc1ccc(Oc2ccc(F)cc2)nc1`, the inhibition is -4.6%. With `CNc1cc(C)nc(N2CCOCC2)n1` the figure was -5.2%.

In the case of `O=C(CC(C(=O)O)c1ccc(Cl)cc1)c1ccccc1` (stereo unspecified), the inhibition was -13%. With `Cc1nn(-c2ccccc2)nc1C(=O)Nc1nnc(C(F)(F)F)s1` the figure was 54.4% (active). With `CC(C)=C(C#N)c1nc2ccccc2s1` the figure was -26.3%; with `O=C(Cn1cnc2ccccc2c1=O)Nc1cccc(S(=O)(=O)N2CCCCC2)c1`, 3.7%. Take `CCN(CC)C(=O)Cn1cc(C(=O)C(=O)N(CC)C2CCCCC2)c2ccccc21`: the inhibition is -4.6%. `CCc1cc2c(=O)n(Cc3ccccc3)c(SC3CCOC3=O)nc2s1` (stereo unspecified): the inhibition was -29.3%. The figure for `Cc1[nH]n(-c2ccccc2)c(=O)c1-c1ccc(Cl)cc1` is -30.5%. On to `COC(=O)c1ccc(/C(O)=C(\C#N)c2nc3ccccc3s2)cc1`, for which the inhibition is 29.2%.

With `CC(=O)NC(CC(=O)Oc1ccc(C)cc1Br)c1ccccc1` (stereo unspecified), the inhibition was -28.4%. For the compound `Cc1ccc(Nc2nc(-c3sc(C)nc3C)cs2)cc1`, the inhibition was -5%. The figure for `CC(C)(C)n1nc(-c2ccc(Cl)cc2)c2c(N)ncnc21` is 54.6%. Take `CCOC(=O)c1cnc2ccc(OCC)cc2c1NCc1ccccc1`: the inhibition was -5.7%. With `O=c1oc2ccccc2cc1-c1ccccc1` the figure was -31.9%; with `O=C(/C=C/c1ccco1)c1ccccc1O`, -22.5%. On to `O=C(CCn1c2c(c3ccccc31)CCCC2)NNC(=O)c1ccc([N+](=O)[O-])cc1`, for which the inhibition is -4.7%.

For the compound `CCOC(=O)CCSc1nc(-c2ccccc2)cc(C(F)(F)F)n1`, the inhibition was -31.4%. As for `Cc1cccc(N/C(=N/S(=O)(=O)c2ccccc2)c2ccccc2)n1`, the inhibition is -38%. With `CSCc1cc(N2CCOCC2)nc(SCc2ccc(Cl)c(Cl)c2)n1` the figure was -11.4%; with `COc1ccc(/C=N/NC(=O)CCOc2ccccc2C)cc1OC`, 62.5% (active). As for `CCCN1CCN(C(=O)c2oc3c(Cl)cccc3c2C)CC1`, the inhibition was 11.7%. With `CCOc1cc(/C=N\Nc2ncc(F)c(N3CCOCC3)n2)ccc1Oc1nc(Cl)ncc1F` the figure was 19.9%. Turning to `COc1ccc(N(Cc2ccccc2)N=O)cc1`, the inhibition is -31.8%. Take `O=C(N/N=C/c1cccnc1)C1CCCCC1`: the inhibition is -16.2%.

Turning to `CCOC(=O)CC(NC(=O)c1ccco1)c1ccccc1Cl` (stereo unspecified), the inhibition is -14.8%. `O=C1c2ccccc2C(=O)C1c1ccccn1`: the inhibition is -8.4%.

`Cc1cc(-c2nc3cccnc3s2)ccc1NS(=O)(=O)c1ccc2c(c1)OCCO2`: the inhibition was -4%. The figure for `COc1cccc(CC(=O)n2nc(N)c3cc4ccc(OC)cc4nc32)c1` is 3.9%. The figure for `CC(=O)Nc1nc2c(ccc3ccccc32)s1` is -38%; for `Cc1c(CCOC(=O)c2cc([N+](=O)[O-])cc([N+](=O)[O-])c2)sc[n+]1CC(=O)c1ccc(Br)cc1` it is 49.3% (active). With `C/C(CC(=O)NC(C)(C)C)=N\NC(=O)COc1ccc(C)cc1Br` the figure was -14%; with `CCCCc1c(O)nc(SCC(=O)c2ccccc2)n(-c2ccccc2)c1=O`, -1.5%; with `O=C(CN1CCCC1=O)NC1(C(F)(F)F)NC(=O)N(Cc2ccccc2)C1=O` (stereo unspecified), -22.8%. Take `Cc1ccc(/C=N/N(C)C2=NS(=O)(=O)c3ccccc32)cc1`: the inhibition was 5%.

Take `Cc1ccc(-c2nc(CS(=O)CC(=O)NC(C)CCc3ccccc3)c(C)o2)cc1` (stereo unspecified): the inhibition is 41.4% (active). The figure for `O=C(Nc1ccc2oc(-c3cccnc3)nc2c1)c1ccc(Br)o1` is -16.5%. With `Nc1nc(Nc2ccc(Cl)cc2)nc2ccccc12` the figure was 24.4%; with `CCCC(=O)NCC(c1cccs1)S(=O)(=O)c1ccc(Cl)cc1` (stereo unspecified), -18%; with `O=C(O)c1cc(S(=O)(=O)O)cc(Nc2c3ccccc3nc3ccccc23)c1O`, 30.7% (active). As to `Cn1nccc1C(=O)NC1CCCc2c1cnn2-c1cc(F)cc(F)c1` (stereo unspecified), the inhibition was 35.1%. With `CSCCC(NC(=O)c1cccc(C)c1)C(=O)O` (stereo unspecified), the inhibition is 2%. For the compound `COc1ccc(/C=C2\N=C(SC)N(c3ccccc3OC)C2=O)cc1`, the inhibition is 53.5% (active). With `Cc1ccc(NC(=O)CSc2nc(N)c3c4c(sc3n2)CSC(C)(C)C4)cc1` the figure was 22.5%. Consider `CCn1c(O)c(N=NC(=O)c2cccs2)c2ccccc21`, for which the inhibition was -38.2%. The figure for `CN1C(CC(=O)Nc2ccc(Cl)cc2Cl)c2ccccc2CC1(C)C` (stereo unspecified) is 2.4%.

Take `Cc1c(CBr)[n+](=O)c2c(n1[O-])C(Br)CCC2Br` (stereo unspecified): the inhibition is -9.7%. With `Cc1ccc(S(=O)(=O)NC(Cc2ccccc2)C(=O)NN)cc1` (stereo unspecified) the figure was -27.9%.

On to `CCOc1cc(/C=C2\C(=O)ON=C2c2ccccc2)cc(Br)c1O`, for which the inhibition was 39.5% (active). The figure for `NC(=O)CSc1nc(C23CC4CC(CC(C4)C2)C3)nc2ccccc12` is 58.4% (active). With `COC(=O)c1ccc(CN2C(=O)NC3(CCC(C)CC3)C2=O)cc1` (stereo unspecified) the figure was -51.8%. Regarding `CCN1C(=O)c2cccc3c(S(=O)(=O)NCc4ccco4)ccc1c23`, the inhibition is -23%.

Consider `C=CCNC(=O)c1ccc2c(=O)n(CCCN3CCCC3=O)c(=S)[nH]c2c1`, for which the inhibition was -17.5%.

Turning to `CCOC(=O)N/N=C/c1c(C)c(C(=O)c2ccc(F)cc2)n2ccccc12`, the inhibition was 48.9% (active).

Take `NC(=O)c1cc(-c2csc(NCCc3ccccc3)n2)ccc1O`: the inhibition is -52.8%. The figure for `CCc1ccc(NC(=O)CN2CCCN(S(=O)(=O)c3ccc(F)cc3)CC2)cc1` is -21.6%; for `CCN(CC)C(=O)Cn1cc(C(=O)C(=O)N2CCN(C)CC2)c2ccccc21` it is -22.7%; for `CC(=O)Nc1cccc(NC(=O)COc2ccccc2C)c1` it is 40.3%. Consider `O=C(Nc1ccccn1)N1CCOCC1`, for which the inhibition is -28.5%. For `Cc1ccnc(NS(=O)(=O)c2ccc(NC(=O)c3cc(=O)c4ccccc4o3)cc2)n1`, the inhibition is -0.9%.

For `O=C(Nc1ccc(Oc2cccc(C(F)(F)F)c2)nc1)c1ccccc1`, the inhibition was 10.3%. As for `CCCCOCCCNC(=O)C1c2ccccc2Oc2ccccc21`, the inhibition is -0.9%. As to `Cc1cc(C)cc(NC(=O)CSc2nc(CSc3ccc(Cl)cc3)cc(=O)[nH]2)c1`, the inhibition was 8.6%. With `O=C1c2ccccc2C(=O)c2c1ccc1c(=O)n(-c3ccccc3)[nH]c21`, the inhibition is 8.9%. Turning to `O=S(=O)(c1ccc(Cl)c(Cl)c1)c1snnc1-c1ccccc1`, the inhibition was 77.3% (active). The figure for `O=C(NCCNC(=O)c1ccccc1)c1ccccc1` is -9.5%; for `COc1ccc(OC)c(C2=NS(=O)(=O)N(C)C(C(=O)N3CCC4(CC3)OCCO4)=C2)c1` it is -6.5%; for `CC(=O)c1c(O)c2ccccc2n(C)c1=O` it is -26%. The figure for `COc1cccc(N=Nc2ccc3ccccc3c2O)c1` is -81.3%; for `COCC(=O)N1CCC(n2nnc3cc(C(F)(F)F)ccc32)CC1` it is -11.5%. The figure for `COc1ccc(-c2[nH]ncc2CN2CCC(C(=O)N3CCOCC3)CC2)c(F)c1` is -28.9%. On to `Cc1cccc2cc3c(N)c(C(=O)N4CCOCC4)sc3nc12`, for which the inhibition is -5%. `O=C(Nc1ccc(Cl)c(Cl)c1)Nc1nnc(-c2ccncc2)s1`: the inhibition was -26.4%.

Take `Cc1ccc(N2C(=O)c3n[nH]c(C)c3C2c2cccnc2)cc1` (stereo unspecified): the inhibition is -28.2%. The figure for `CCCC(=O)C1=C(O)C(C(=O)OC)C(C)(C)CC1=NCCCCCC(=O)O` (stereo unspecified) is -12.1%; for `OCCSc1nc(N2CCOCC2)nc(N2CCOCC2)n1` it is -22.8%. With `CC(C)(C)c1ccc(/C=C2\SC(=O)N(CCNC(=O)c3cccc(S(=O)(=O)N4CCOCC4)c3)C2=O)cc1` the figure was 74.4% (active); with `COc1ccc(OC)c2c(C)cc(N3CCN(C(=O)c4ccc(C)cc4)CC3)nc12`, -12.9%; with `O=C(Nc1ccc(OCC(F)(F)C(F)F)cc1)c1ccncc1`, -18.2%. Turning to `CCc1ccc2[nH]c(=O)c(CN(CCCN3CCOCC3)C(=O)Nc3ccc(Cl)cc3)cc2c1`, the inhibition is -9.8%. For `CCN(CC(=O)NCc1ccc(Cl)cc1)C(=O)/C=C/c1ccc(Cl)c([N+](=O)[O-])c1`, the inhibition was -18.8%. The figure for `Cc1cc(S(=O)(=O)Nc2ccc3cn[nH]c3c2)c(C)cc1Cl` is -20.3%.

As to `CC(=C/c1ccc(C(C)C)cc1)/C=N/NC(=O)CSc1ccccn1`, the inhibition is -42.7%. For `Cc1ccc2c(c1)N(S(=O)(=O)c1cc(-c3onc(C)c3C)ccc1C)CCO2`, the inhibition is 29.7%.

Turning to `Cc1ccc(N=Nc2ccc3ccccc3c2O)cc1`, the inhibition is 19%. With `CCC(=O)Nc1sc2c(c1C(=O)N(C)C)CCCCC2` the figure was -18.5%; with `COC(=O)c1ccc(CC(=O)c2nc3ccccc3s2)cc1`, -21.3%.

In the case of `Cc1cc(OCC(=O)Nc2ccncc2)ccc1Br`, the inhibition is 49.9%. The figure for `CSC1=C(C#N)C(c2ccccc2Cl)C(C(=O)c2cccs2)C(O)(C(F)(F)F)N1` (stereo unspecified) is -8.1%; for `O=C(C[N+]1(CC#Cc2ccccc2)CCOCC1)c1ccccc1` it is -26.9%; for `Cc1ccc(-c2nc(N3CCOCC3)sc2C(=O)N2CCOCC2)cc1` it is -12.2%.

With `O=C(CCCc1ccccc1)c1ccc2c(c1)OCCO2`, the inhibition was 54.9% (active). With `O=C(c1cccc(Oc2ccc([N+](=O)[O-])cc2Cl)c1)N1CCOCC1`, the inhibition was -7.9%. Regarding `CC[C@@]12C(=O)N(c3cccc(Br)c3)C(=O)N1[C@H](c1ccc(Cl)cc1)[C@@H]1C(=O)N(C3CCCCC3)C(=O)[C@@H]12`, the inhibition is 10.3%. The figure for `C=C1C(=O)O[C@H]2[C@H]1[C@@H](O)CC(=C)[C@@H]1CC(=O)[C@@H](C)[C@H]21` is 9.7%.
